Source: PubChem BioAssay (National Center for Advancing Translational Sciences (NCATS))
The list is not random: actives were taken first. Their share in the collection is about 19%.
TDP1 cell CPT: DT40-hTDP1 cell growth loss with CPT; actives 12% (n = 420,000); AID 686979; chicken DT40 Tdp1-/-;hTDP1 cells + 20 nM CPT, ATP luminescence, 48 h; Potency, µM (doses to about 46.2 µM), without a hit: top-dose activity change, negative = growth inhibition, most hits filed as inhibitors; note: potency is the fitted concentration of half-maximal effect; nearly all actives have a fitted effect of over 55% in size
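Cell growth measured by CellTiter-Glo luminescence after a minimum 48 h, 37 C compound exposure with 20 nM CPT in Tdp1-knockout DT40 cells stably expressing hTDP1, seeded 400/well; qHTS titration format.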
HT1080 IDH1KD tx: kills HT-1080 cells with IDH1 knockdown; actives 2% (n = 360,000); HT-1080 IDH1 knockdown viability, ATP luminescence, 48 h; Potency, µM (series often up to 46.1 µM), for the others: top-dose activity, negative = toxicity, hits mostly cytotoxic;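 note: potency is the fitted concentration of half-maximal effect; 0% = DMSO wells and -100% = cell-free medium wells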
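In this qHTS, HT-1080 cells depleted of IDH1 are exposed for 48 h at 37 °C to compound titrations. Toxicity is scored from CellTiter-Glo luminescence, with DMSO as full viability and medium alone as none.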
HT1080-NT tox: kills 2HG-producing HT-1080-NT fibrosarcoma cells; HT-1080-NT fibrosarcoma viability, CellTiter-Glo ATP luminescence, 48 h; Potency, µM (top dose mostly 46.1 µM), without a hit: top-dose activity, negative = less viability, usual class: cytotoxic; actives 1.6% (n = 360,000);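 note: NT is the 2HG producing partner of a matched IDH1 knockdown line; potency is the fitted concentration of half-maximal effect; 0% = DMSO-treated cells and -100% = media-only wells without cells; nearly all actives have a fitted effect of over 55% in size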
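HT-1080-NT fibrosarcoma cells (2HG-overproducing), 750 cells/well in RPMI with 5% FBS, dosed after 2 h and incubated 48 h at 37C. CellTiter-Glo luminescence normalized to DMSO and no-cell wells; concentration-response curves fitted and classed.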
DT40 TDP1 no CPT: qHTS for Inhibitors of human tyrosyl-DNA phosphodiesterase 1 (TDP1): qHTS in cells in absence of CPT. DT40 Tdp1-/- hTDP1 cells, no CPT, ATP luminescence, 48 h. Potency, µM (highest dose often 46.2 µM), for inactives: top-dose activity change, negative = growth inhibition, most hits filed as inhibitors. actives 15% (n = 420,000); note: potency is the fitted concentration of half-maximal effect; nearly all actives have a fitted effect of over 55% in size
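DT40 Tdp1-/-;hTDP1 cells, no CPT (DMSO vehicle only), 400 cells/well; compounds pin-transferred; ≥48 hr, 37 °C; CellTiter-Glo 30 min RT dark, luminescence read.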
IL-1B inflam inh: inhibitors of inflammasome signaling (IL-1 beta secretion). THP-1 LPS/ATP IL-1B secretion, AlphaLISA, 16 h; hits give low values. actives 4.7% (n = 360,000). activity change, % at 57.5 µM. AID 743279; in the data active = activity change below about -50%; inconclusive = mostly about -30% to -49%
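Secreted IL-1B measured by AlphaLISA bead assay after 16 h compound exposure of THP-1 cells; compounds (final up to 57.5 uM) added 1 h before LPS (250 ng/mL) and ATP (1.25 mM) stimulation; lower signal means less secretion.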
uPA generation: blocks generation of uPA at the cell surface; Potency, µM (top dose mostly 38.3 µM), without a hit: top-dose activity change, negative = inhibition, usual class: inhibitors; actives 0.31% (n = 330,000); AID 540303; cell surface uPA generation assay, qHTS; active = well fitted inhibition curve with a large enough effect; inconclusive = small, poorly fitted or top-dose-only effect; inactive = no such curve, though single readings can be large or run the other way; tested in mouse RAW 264.7 cells; note: potency is the fitted concentration of half-maximal effect; nearly all actives have a fitted effect of over 55% in size
* marks the source's active call; other numbers are inactive results; ? = inconclusive; . = no result shown; [ ] = remark or other dose. Unless noted, calls come from the whole dose curve; as a rule, active = well fitted curve in the direction sought with a large enough effect; inconclusive = small, poorly fitted or top-dose-only effect, or another doubt; inactive = no such curve, though single readings can be large; an effect the other way counts as inactive or inconclusive. Unless noted, % is set by controls: 0 for no effect and ±100 for the full control effect.

SMILES	TDP1 cell CPT	HT1080 IDH1KD tx	HT1080-NT tox	DT40 TDP1 no CPT	IL-1B inflam inh	uPA generation
CC1=C(c2ccc(C)cc2)S(=O)(=O)N=C1N1CCN(c2ccccc2)CC1	-12.1%	.	.	-12.8%	.	.
Cc1[nH]c2ccccc2c1C(=O)C(=O)NCc1nnnn1-c1ccc(F)c(F)c1	-18.4%	5.2%	5.7%	-12.1%	6.2	.
[O-][n+]1cccc(CO)c1	22.2%	.	.	1.3%	.	.
COc1ccc(S(=O)(=O)N2CCc3ccccc32)cc1C(=O)O	1.7%	-0.1%	0.2%	-2.8%	-5.4	11.6%
O=C(Nc1ccc(Cl)cc1)NC1CCCCC1Cc1ccco1 (centres undefined)	?	?	?	18.4µM*	-7.9	-8.6%
CCCCn1c(N)c(N(CC)C(=O)c2c(C)noc2C)c(=O)[nH]c1=O	6.3%	-2.9%	2.0%	1.9%	0.8	3.1%
CN1C(=O)N(CC(=O)NCc2ccc(Cl)cc2Cl)C(=O)C12CCCCC2	-15.6%	-0.9%	-4.4%	-5.2%	-54.3*	3.9%
CC(=O)NCCNc1nc(-c2ccccc2CN(C)C)nc2ccccc12	13.3%	.	.	3.7%	.	.
CCOC(=O)C1(C)CCN1C(=O)c1csnn1 (centres undefined)	-3.3%	14.2%	18.6%	-8.7%	21.8	.
N=C(N)n1cccn1	-2.1%	.	.	-1.1%	.	.
CC(C)CN1CCC(=O)N(CCN=[N+]=[N-])CC1	?	6.7%	4.1%	0.8%	14.5	-6.2%
O=C(C[C@@H]1C/C=C\CCCC(=O)OC[C@@H]2CCCN2C1=O)N[C@@H](CO)Cc1ccccc1	-15.7%	9.4%	10.1%	-7.1%	5.6	2.9%
Cc1cc(/C=C(\C#N)C(=O)Nc2ccccc2)c(C)n1-c1ccc(C(=O)O)cc1	-23.6%	-1.9%	0.8%	-10.8%	?	2.2%
COc1ccc(NC(=O)CSc2nc3c(oc4ccccc43)c(=O)n2-c2ccc(C)c(C)c2)cc1	-4.6%	.	.	0.1%	.	.
Cc1ccccc1CN1CCN(C2CCC2)CC1CCO (centres undefined)	-0.2%	6.0%	4.1%	-19.4%	8.4	-0.5%
CC(C)CN(Cc1cc(=O)oc2cc3c(cc12)CCCC3)CC(C)C	?	5.0%	-3.0%	20.6µM*	1.7	6.8%
CCn1c(CC(=O)Nc2ccccc2Cl)nnc1SCC(=O)NC1CCCC1	3.6%	-0.6%	-6.1%	-7.0%	12.9	3.1%
Cc1ccc2[nH]c(=O)c(CN(Cc3ccc4c(c3)OCO4)Cc3nnnn3Cc3ccco3)cc2c1	11.6µM*	-17.4%	-18.9%	?	-59.1*	-9.9%
COc1ccc2c(c1)C(=O)N(c1ccccc1)C(=O)C2	-27.1%	6.9%	3.8%	-9.3%	30.2	-0.9%
Cc1nc2c(O)c3c(c(O)c2nc1C)C1C=CC3CC1	0.461µM*	16.4µM*	?	0.517µM*	0.0	-14.5%
CC(C)Oc1ccc(C(=O)Nc2ccc(-c3nc4ccccc4s3)cc2)cc1	10.3µM*	.	.	?	.	.
Cc1cccc(N2CCN(C(=O)c3ccc(CNc4c(N5CCC(C)CC5)c(=O)c4=O)cc3)CC2C)c1 (centres undefined)	20.6µM*	-0.3%	-0.9%	?	4.7	?
COc1cc2nc(N3CCCCC3)nc(NC3CC3)c2cc1OC	12.6µM*	-15.6%	-20.7%	15.8µM*	.	.
COc1ccc(-c2cc(C(=O)NN)[nH]n2)cc1	-1.9%	-20.6%	-17.0%	0.1%	19.6	-6.7%
CCCCn1c(CN(Cc2ccccc2)Cc2ccccc2)nc2c1c(=O)n(C)c(=O)n2C	13µM*	0.8%	-0.8%	18.4µM*	-1.1	9.5%
SMILES	TDP1 cell CPT	HT1080 IDH1KD tx	HT1080-NT tox	DT40 TDP1 no CPT	IL-1B inflam inh	uPA generation
NC(Cc1ccc(C(F)(F)F)cc1)c1csc(Nc2ccc(S(N)(=O)=O)cc2)n1 (centres undefined)	13µM*	?	20.6µM*	20.6µM*	?	.
CCN1CCN(C2=C(NS(=O)(=O)c3ccc(C)cc3)C(=O)c3ccccc3C2=O)CC1	11.6µM*	?	?	20.6µM*	29.7	?
O=c1cc(CN2CCN(Cc3ccccc3)CC2)c2ccc(O)c(O)c2o1	10.3µM*	?	?	14.6µM*	82.7	-12.7%
CCOC(=O)c1ccc(OC(=O)c2cn(-c3ccc(C)cc3)c(=O)c3ccccc23)cc1	16.4µM*	.	.	?	.	.
CC(C)(C)C(=O)Nc1nnc(SCC(=O)NC2CCCCC2)s1	-17.2%	-0.7%	6.0%	?	-2.9	2.2%
Cc1cccc(C(=O)c2cnc3ccccc3c2-c2ccccc2)c1	14.6µM*	-1.5%	-0.9%	25.9µM*	-19.5	3.2%
Cc1ccc(S(=O)(=O)NCCCCCC(=O)Nc2c(C)n(C)n(-c3ccccc3)c2=O)cc1	-2.7%	-1.3%	-1.8%	-28.5%	-6.9	1.4%
O=C1CSC2(C(=O)N3CCCc4cccc2c43)N1c1cccc(C(F)(F)F)c1 (centres undefined)	20.6µM*	1.1%	-5.4%	?	5.4	.
Cc1ccc(C(OCCN(C)C)c2cccc(C(F)(F)F)c2)cc1 (centres undefined)	23.1µM*	-19.7%	-19.8%	23.1µM*	-66.7*	3.3%
COC(=O)c1ccc(OCCOCCOc2cccc3ccc(C)nc23)cc1	?	-0.9%	-4.6%	23.1µM*	-7.5	3.8%
COc1ccc(-n2c(C)cc(C(=O)COC(=O)Cn3cnc4ccccc43)c2C)cc1	15.8µM*	?	-9.1%	17.8µM*	1.7	-3.8%
CCn1cc(C(=O)NCC(=O)OC)c2cc(OC)c(OC)cc2c1=O	-4.7%	11.0%	8.8%	-1.6%	20.3	5.4%
